Out of some 5,500 compounds screened, about 2,000 (36%) were called active. Not shown: some 18% with an inconclusive outcome. No stated cut-off is given here; in the data, active means normalized growth mostly below about 0.91 (no sharp cut-off); inconclusive means no clear call, values can overlap the other calls; inactive means mostly above about 0.92. The list shows a part of the results.
Assay: chemical genetic growth profiling, strain panel (AID 1159580);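 further: tested at 20 µM; growth read once vehicle control cultures reached saturation at 30 °C; 1 = growth at the plate median or of vehicle wells; lower values mean less growth of the strain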
Settings: growth OD
[1] = S. cerevisiae deletion strains, locus YAL040C, strain CLN3, active compounds read low
[2] = S. cerevisiae deletion strains, locus YCL061C, strain MRC1 (second series), active compounds read low
[3] = S. cerevisiae deletion strains, locus YDR363W, strain ESC2, active compounds read low
[4] = S. cerevisiae deletion strains, locus YER002W, strain NOP16, active compounds read low
[5] = S. cerevisiae deletion strains, locus YGR078C, strain PAC10, active compounds read low
[6] = S. cerevisiae deletion strains, locus YMR307W, strain GAS1, active compounds read low
[7] = S. cerevisiae deletion strains, locus YNL175C, strain NOP13, active compounds read low
[8] = S. cerevisiae deletion strains, locus YNL197C, strain WHI3, active compounds read low
[9] = S. cerevisiae deletion strains, locus YNL224C, strain SQS1, active compounds read low
[10] = S. cerevisiae deletion strains, locus YOR083W, strain WHI5 (second series), active compounds read low
[11] = S. cerevisiae deletion strains, locus YPL055C, strain LGE1, active compounds read low
[12] = S. cerevisiae deletion strains, locus YPL241C, strain CIN2, active compounds read low
[13] = S. cerevisiae deletion strains, locus YAL013W, strain DEP1, active compounds read low

Measured: normalized growth

COc1cc(-c2ccc(=O)[nH]n2)ccc1OC(F)F
inactive: [1] 0.975 | [2] 1.01 | [3] 0.997 | [4] 1 | [5] 1.01 | S. cerevisiae deletion strains, locus YJR075W, strain HOC1, active compounds read low 1 | [6] 0.995 | S. cerevisiae deletion strains, locus YNL128W, strain TEP1, active compounds read low 1.01 | [7] 1.03 | [8] 0.994 | [9] 1.01 | S. cerevisiae deletion strains, locus YNL322C, strain KRE1, active compounds read low 0.997 | [10] 1.02 | [11] 1.02 | [12] 1

Cn1ccnc1
inactive: [13] 1.01 | [1] 1.01 | [2] 1 | S. cerevisiae deletion strains, locus YDR150W, strain NUM1, active compounds read low 1 | [3] 1.01 | [4] 1 | [5] 1.01 | S. cerevisiae deletion strains, locus YMR263W, strain SAP30, active compounds read low 1.01 | [6] 1 | [7] 1 | [8] 1 | [9] 1.01 | [10] 1.02 | [11] 1

CC(=O)O[C@H]1CC[C@@]2(C)C(CC[C@]3(C)C2C(=O)C=C2C4[C@@H](C)[C@H](C)CC[C@]4(C(=O)O)CC[C@]23C)C1(C)C (some centres not stated)
active: S. cerevisiae deletion strains, locus YKL009W, strain mrt4, active compounds read low 1.52 [resistant] | S. cerevisiae deletion strains, locus YKL085W, strain MDH1 (second series), active compounds read low 1.08 [resistant] | S. cerevisiae deletion strains, locus YKL085W, strain MDH1, active compounds read low 1.08 [resistant]
inactive: [13] 1 | S. cerevisiae deletion strains, locus YBR021W, strain FUR4, active compounds read low 1.03 | S. cerevisiae deletion strains, locus YBR229C, strain ROT2, active compounds read low 1.01 | S. cerevisiae deletion strains, locus YCL029C, strain bik1, active compounds read low 0.989 | S. cerevisiae deletion strains, locus YDL035C, strain GPR1, active compounds read low 0.993 | S. cerevisiae deletion strains, locus YDL074C, strain BRE1, active compounds read low 0.981 | S. cerevisiae deletion strains, locus YDL101C, strain DUN1, active compounds read low 1.01 | S. cerevisiae deletion strains, locus YDL185W, strain tfp1, active compounds read low 0.971 | S. cerevisiae deletion strains, locus YDL192W, strain arf1, active compounds read low 0.992 | S. cerevisiae deletion strains, locus YDR101C, strain arx1, active compounds read low 1.01 | S. cerevisiae deletion strains, locus YDR162C, strain NBP2, active compounds read low 1.03 | S. cerevisiae deletion strains, locus YDR318W, strain mcm21, active compounds read low 0.995 | S. cerevisiae deletion strains, locus YDR388W, active compounds read low 1 | S. cerevisiae deletion strains, locus YDR502C, strain sam2, active compounds read low 0.982 | S. cerevisiae deletion strains, locus YEL061C, strain CIN8, active compounds read low 1.01 | S. cerevisiae deletion strains, locus YER110C, active compounds read low 0.988 | S. cerevisiae deletion strains, locus YER155C, strain BEM2, active compounds read low 1.01 | S. cerevisiae deletion strains, locus YER167W, strain BCK2, active compounds read low 0.991 | S. cerevisiae deletion strains, locus YGL078C, strain dbp3, active compounds read low 1.01 | S. cerevisiae deletion strains, locus YGL086W, strain mad1, active compounds read low 1.04 | S. cerevisiae deletion strains, locus YGL248W, strain PDE1, active compounds read low 1.01 | [5] 1.01 | S. cerevisiae deletion strains, locus YGR135W, strain pre9, active compounds read low 1 | S. cerevisiae deletion strains, locus YGR229C, strain SMI1, active compounds read low 0.994 | S. cerevisiae deletion strains, locus YGR252W, strain gcn5, active compounds read low 1 | S. cerevisiae deletion strains, locus YHR030C, strain SLT2, active compounds read low 1.01 | S. cerevisiae deletion strains, locus YHR079C, strain IRE1 (second series), active compounds read low 0.997 | S. cerevisiae deletion strains, locus YHR094C, strain hxt1, active compounds read low 0.989 | S. cerevisiae deletion strains, locus YHR129C, strain ARP1, active compounds read low 1.01 | S. cerevisiae deletion strains, locus YHR200W, strain rpn10, active compounds read low 1.01 | S. cerevisiae deletion strains, locus YIL066C, strain RNR3, active compounds read low 1 | S. cerevisiae deletion strains, locus YIL073C, strain SPO22, active compounds read low 1.03 | S. cerevisiae deletion strains, locus YIL125W, strain kgd1, active compounds read low 0.98 | S. cerevisiae deletion strains, locus YIR030C, strain dcg1, active compounds read low 0.992 | S. cerevisiae deletion strains, locus YJL095W, strain BCK1, active compounds read low 1.02 | S. cerevisiae deletion strains, locus YJL134W, strain LCB3, active compounds read low 1.01 | S. cerevisiae deletion strains, locus YJL168C, strain set2, active compounds read low 0.988 | S. cerevisiae deletion strains, locus YJL187C, strain SWE1 (second series), active compounds read low 1 | S. cerevisiae deletion strains, locus YJR043C, strain POL32, active compounds read low 1.02 | S. cerevisiae deletion strains, locus YKL068W, active compounds read low 1.03 | S. cerevisiae deletion strains, locus YKR001C, strain vps1, active compounds read low 0.978 | S. cerevisiae deletion strains, locus YLR039C, strain RIC1, active compounds read low 0.99 | S. cerevisiae deletion strains, locus YLR058C, strain SHM2, active compounds read low 1 | S. cerevisiae deletion strains, locus YLR102C, strain apc9, active compounds read low 0.99 | S. cerevisiae deletion strains, locus YLR262C, strain YPT6, active compounds read low 1.02 | S. cerevisiae deletion strains, locus YLR268W, strain sec22, active compounds read low 0.979 | S. cerevisiae deletion strains, locus YLR330W, strain CHS5, active compounds read low 1.01 | S. cerevisiae deletion strains, locus YLR342W, strain FKS1 (second series), active compounds read low 0.99 | S. cerevisiae deletion strains, locus YLR371W, strain rom2, active compounds read low 0.984 | S. cerevisiae deletion strains, locus YLR418C, strain cdc73, active compounds read low 0.946 | S. cerevisiae deletion strains, locus YML016C, strain PPZ1, active compounds read low 1.01 | S. cerevisiae deletion strains, locus YML032C, strain rad52, active compounds read low 0.981 | S. cerevisiae deletion strains, locus YML124C, strain tub3, active compounds read low 0.995 | S. cerevisiae deletion strains, locus YMR078C, strain ctf18, active compounds read low 1.01 | S. cerevisiae deletion strains, locus YMR223W, strain ubp8, active compounds read low 0.985 | [6] 1.1 | S. cerevisiae deletion strains, locus YNL067W, strain RPL9B, active compounds read low 1.01 | S. cerevisiae deletion strains, locus YNL233W, strain BNI4, active compounds read low 1.02 | S. cerevisiae deletion strains, locus YNL250W, strain rad50, active compounds read low 0.989 | S. cerevisiae deletion strains, locus YNL271C, strain bni1, active compounds read low 0.991 | S. cerevisiae deletion strains, locus YNL298W, strain CLA4, active compounds read low 1.01 | S. cerevisiae deletion strains, locus YNL307C, strain MCK1, active compounds read low 0.987 | S. cerevisiae deletion strains, locus YNR052C, strain pop2, active compounds read low 0.978 | S. cerevisiae deletion strains, locus YOL006C, strain TOP1, active compounds read low 0.978 | S. cerevisiae deletion strains, locus YOL012C, strain htz1 0.848 | S. cerevisiae deletion strains, locus YOL147C, strain pex11, active compounds read low 0.991 | S. cerevisiae deletion strains, locus YOR061W, strain CKA2, active compounds read low 0.99 | S. cerevisiae deletion strains, locus YOR069W, strain VPS5, active compounds read low 1.01 | S. cerevisiae deletion strains, locus YOR136W, strain idh2, active compounds read low 0.987 | S. cerevisiae deletion strains, locus YOR144C, strain elg1, active compounds read low 0.992 | S. cerevisiae deletion strains, locus YOR184W, strain ser1, active compounds read low 0.995 | S. cerevisiae deletion strains, locus YOR316C, strain cot1, active compounds read low 0.995 | [11] 0.994 | [12] 1.01 | S. cerevisiae deletion strains, locus YPR119W, strain clb2, active compounds read low 1.01 | S. cerevisiae deletion strains, locus YPR141C, strain kar3, active compounds read low 0.995 | S. cerevisiae deletion strains, locus YPR163C, strain tif3, active compounds read low 1.01 | S. cerevisiae deletion strains, locus YPR167C, strain met16, active compounds read low 0.978 | S. cerevisiae deletion strains, strain wtn01, active compounds read low 0.977 | S. cerevisiae strains, strain wild type, active compounds read low 1

Reference: PubChem BioAssay AID1159580 (chemical genetic matrix, 2015)
